PubChem BioAssay
The source made the active and inactive calls.

Assay: plasmodial surface anion channel blockers, osmotic lysis – cell-based, P. falciparum Indochina, OD700, 1 h, primary screen (AID 1154)
Conditions: P. falciparum Indochina infected RBC osmotic lysis, higher = more signal, called active from +8 up or from −8 down

z-score, inactive:
COC(=O)[C@H](Cc1ccccc1)N1CC(/C=C/C2CC2)=C[C@H]1[C@H](O)Cc1ccccc1 1.74
COC(=O)[C@@]1(Cc2ccc(F)cc2)[C@H]2c3cc(C(=O)N4CCCC4)n(CCc4ccc(O)c(O)c4)c3C[C@H]2CN1C(=O)c1ccccc1 2.9
C[C@]1(C(=O)NC2CC2)c2ccccc2C(=O)N(Cc2ccccc2)[C@H]1c1ccc(CO)cc1 2.84
COC(=O)C(CC#Cc1ccc2c(c1)[C@]1(C(=O)N2)[C@H](c2ccccc2OCCO)N2[C@H](c3ccccc3)[C@H](c3ccccc3)OC(=O)[C@H]2[C@@H]1C(=O)NC[C@H](O)c1ccccc1)C(=O)OC 2.45
COCCOC(=O)N1C(=O)[C@@]2(c3cc(C#CCCO)ccc31)[C@H](C(=O)Nc1nc3ccccc3s1)[C@H]1C(=O)O[C@H](c3ccccc3)[C@H](c3ccccc3)N1[C@@H]2c1ccccc1OCCO 5.19
COCCOC(=O)N1C(=O)[C@@]2(c3cc(C#CC4=CCCCC4)ccc31)[C@H](c1ccc(O)cc1)N1[C@H](c3ccccc3)[C@H](c3ccccc3)OC(=O)[C@H]1[C@@H]2C(=O)N1CCN(c2ncccn2)CC1 -0.0088
C[C@@H]1NC(=O)[C@@]23C(=O)N[C@@H](Cc4ccccc4)C2[C@H](C)[C@@]2(C)O[C@H]2C3/C=C/C/C=C\CNC(=O)[C@@H]2CCCN2C1=O (stereo not given in full) 0.518

z-score, active:
C=CC[C@]1(C(=O)NCCN2CCOCC2)N=C(c2ccc(OCCCO)cc2)O[C@H]1c1ccccc1CN=[N+]=[N-] 18.6
[N-]=[N+]=NCc1ccccc1[C@H]1OC(c2ccc(OCCCO)cc2)=N[C@@]1(CCS(=O)(=O)c1ccccc1)C(=O)NCC(O)CO (stereo not given in full) 27.1

Assay: plasmodial surface anion channel blockers, osmotic lysis – cell-based, P. falciparum Indochina, OD700, 2 h, primary screen (AID 1155);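 note: lysis reports solute entry through the parasite surface anion channel PSAC; channel blockers reduce lysis of infected cells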
Conditions: P. falciparum Indochina infected erythrocytes, higher = more signal, called active from +8 up or from −8 down

z-score, active:
[N-]=[N+]=NCc1ccccc1C[C@@]1(C(=O)NCc2ccccc2)N=C(c2ccc(OCCCO)cc2)O[C@@H]1c1ccccc1N=[N+]=[N-] 33.3
[N-]=[N+]=NCc1ccccc1[C@H]1OC(c2ccc(OCCCO)cc2)=N[C@@]1(CCS(=O)(=O)c1ccccc1)C(=O)N1CCCCC1 9.69
[N-]=[N+]=NCc1ccccc1[C@H]1OC(c2ccc(OCCCO)cc2)=N[C@@]1(CCS(=O)(=O)c1ccccc1)C(=O)NCC(O)CO (stereo not given in full) 21.1

z-score, inactive:
OCCCC1=CC(c2ccc(CN3CCCC3)cc2)N(Cc2sc3ccccc3c2Cl)CC1 (stereo not given) 1.29
CC(C)C(CO)N1C(=O)[C@@H]2C3C(=O)OCCC/C=C\[C@H]3OC23C=CCN(C(C)(C)C)C(=O)[C@@H]13 (stereo not given in full) 0.488
O=c1n(-c2ccccc2)c(=O)n2n1CC(COc1ccccc1)=C([C@H](O)CCc1ccccc1)[C@@H]2CO 0.497
CC(C)C(=C=CC[C@H](O)c1cccc(OCCO)c1)C[C@H](O)c1cc(Cl)cc(Cl)c1O 2.25
CC(C)(C)OC(=O)CC[C@]1(C(=O)NCC(O)CO)N=C(c2ccc(OCCCO)cc2)O[C@H]1c1ccccc1 (stereo not given in full) 1.43
COC(=O)[C@@]1(Cc2ccccc2)[C@H]2c3cc(C(=O)N(C)C)n(CCc4ccc(O)c(OC)c4)c3C[C@H]2CN1C(=O)c1ccccc1 0.277
C=CCNC(=O)[C@@H]1[C@H]2C(=O)O[C@H](c3ccccc3)[C@H](c3ccccc3)N2[C@H](c2ccc(O)cc2)[C@@]12C(=O)N(C(=O)OCCOC)c1ccc(C#CC3(O)CCCCCC3)cc12 -0.353
CCCC[C@@H]1C[C@H]1[C@@H](NC(=O)c1cccs1)c1ccc(C(F)(F)F)cc1 0.987
COCCOC(=O)N1C(=O)[C@@]2(c3cc(C#Cc4ccc(OC)cc4)ccc31)[C@H](c1ccccc1OCCO)N1[C@H](c3ccccc3)[C@H](c3ccccc3)OC(=O)[C@H]1[C@@H]2C(=O)N1CCCCCCC1 0.57
Cc1ccccc1C(O)C1C=CC2C(=O)N(C)C(=O)C2N1N(c1ccccc1)c1ccccc1 (stereo not given) 1.71
Cc1ccc(S[C@]2(C(=O)NCC(F)(F)F)CC(=O)N(Cc3ccccc3C(F)(F)F)[C@@H]2c2ccc(CO)cc2I)cc1 0.853
CC(C)N1C(=O)C[C@@](C(=O)NCCCN(C)C)(c2ccc([N+](=O)[O-])cc2)[C@H]1c1ccc(CO)cc1 1.1
CCOc1cc(C(O)C2C=CC3C(=O)N(c4ccccc4)C(=O)C3N2Nc2ccc(C#N)cc2)ccc1O (stereo not given) 2.72
CN(C)C(=O)[C@@]1(Cc2ccccc2CN=[N+]=[N-])N=C(c2ccc(OCCCO)cc2)O[C@H]1c1ccccc1CN=[N+]=[N-] 1.46
C=CC[C@]1(C(=O)O)COC(c2ccc(OCCCO)cc2)=N1 -0.0432
C=CCC(OC(C)=O)[C@@H]1[C@@H](N(Cc2cccc3ccccc23)C(=O)Cc2ccc(OC)cc2)c2cc(OCCCO)ccc2N1C(=O)c1ccc2ccccc2n1 (stereo not given in full) 0.786
CCOC(=O)C[C@H]1[C@H](OC(=O)Cc2ccc3c(c2)OCO3)[C@@H](NC(=O)CC(C)C)c2cc(OCCCO)ccc2N1C(=O)Cc1ccc(OC)cc1 -0.537
O=C1C2C=CC(C(O)c3ccc(F)cc3)N(n3cnnc3)C2C(=O)N1Cc1ccccc1 (stereo not given) -0.995
NC(=O)NCC#Cc1ccc2c(c1)[C@]1(C(=O)N2)[C@H](C(=O)NC[C@H](O)c2ccccc2)[C@H]2C(=O)O[C@H](c3ccccc3)[C@H](c3ccccc3)N2[C@@H]1c1ccc(OCCO)cc1 1.72
O=C1O[C@H](c2ccccc2)[C@H](c2ccccc2)N2[C@H]1[C@@H](C(=O)N1CCN(c3ncccn3)CC1)[C@]1(C(=O)Nc3ccc(C#CC4(O)CCCCCC4)cc31)[C@H]2c1ccc(OCCO)cc1 2.41
CCOc1cc(C(O)C2C=CC3C(=O)N(C)C(=O)C3N2Nc2ccccc2)ccc1O (stereo not given) 1.45
CN(C)CCCNC(=O)[C@@H]1c2ccccc2C(=O)N(Cc2ccccc2Cl)[C@H]1c1ccc(CO)cc1 0.603
O=C1NC(=O)C2C1C=CC(C(O)c1ccco1)N2Nc1ccccn1 (stereo not given) 0.74
CCCCC(O)C1C=CC2C(=O)N(c3ccccc3)C(=O)C2N1Nc1ccc(C(C)C)cc1 (stereo not given) 1.44
C=CC[C@@]1(C(=O)N2CCOCC2)N=C(c2ccc(OCCCO)cc2)O[C@@H]1c1ccccc1CN=[N+]=[N-] 4.83
COC(=O)[C@H](Cc1ccccc1)N1CC(/C=C/C2CC2)=C[C@H]1[C@H](O)Cc1ccccc1 0.714
C=CC[C@]1(C(=O)NCCN2CCOCC2)N=C(c2ccc(OCCCO)cc2)O[C@H]1c1ccccc1CN=[N+]=[N-] 1.83
COC(=O)[C@@]1(Cc2ccc(F)cc2)[C@H]2c3cc(C(=O)N4CCCC4)n(CCc4ccc(O)c(O)c4)c3C[C@H]2CN1C(=O)c1ccccc1 0.5
C[C@]1(C(=O)NC2CC2)c2ccccc2C(=O)N(Cc2ccccc2)[C@H]1c1ccc(CO)cc1 0.17
COC(=O)C(CC#Cc1ccc2c(c1)[C@]1(C(=O)N2)[C@H](c2ccccc2OCCO)N2[C@H](c3ccccc3)[C@H](c3ccccc3)OC(=O)[C@H]2[C@@H]1C(=O)NC[C@H](O)c1ccccc1)C(=O)OC 1.18
COCCOC(=O)N1C(=O)[C@@]2(c3cc(C#CCCO)ccc31)[C@H](C(=O)Nc1nc3ccccc3s1)[C@H]1C(=O)O[C@H](c3ccccc3)[C@H](c3ccccc3)N1[C@@H]2c1ccccc1OCCO 1.86
COCCOC(=O)N1C(=O)[C@@]2(c3cc(C#CC4=CCCCC4)ccc31)[C@H](c1ccc(O)cc1)N1[C@H](c3ccccc3)[C@H](c3ccccc3)OC(=O)[C@H]1[C@@H]2C(=O)N1CCN(c2ncccn2)CC1 0.18
C[C@@H]1NC(=O)[C@@]23C(=O)N[C@@H](Cc4ccccc4)C2[C@H](C)[C@@]2(C)O[C@H]2C3/C=C/C/C=C\CNC(=O)[C@@H]2CCCN2C1=O (stereo not given in full) -0.0429
